Among the test systems are T-47D breast; BT-549 breast; MDA-MB-435 melanoma; SW-620 colon; MCF7 breast; HCT-116 colon; HCC-2998 colon; KM12 colon.
Holding throughout (assay): NCI-60 one-dose screen, 48 h (100 = growth as untreated, 0 = no growth, -100 = all killed)
Holding throughout (details): 10 µM unless noted

The panel holds about 83,000 compounds, 20% with a hit somewhere; the sample as a whole holds those more often.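 Results are percent growth after 48 hours of single-concentration exposure. 100 means growth as in untreated cells, lower positive values show inhibition; negative values down to -100 show cell death.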 Unmarked numbers belong to inactive results. Activity calls are given as the source filed them. How the source made its calls: active means growth percent below 10; inactive means the rest.

As for `N=C(N)c1ccc(-c2ccc(-c3ccc(-c4cccs4)s3)s2)cc1F`, the growth with T-47D breast is 87.7%; in the test with BT-549 breast it was 99.3%; in the test with MDA-MB-435 melanoma, 94.1%; in the test on SW-620 colon, 91.5%; with MCF7 breast it was 64.9%; in the test with HCT-116 colon, 83.6%. For the same compound, the growth with HCC-2998 colon is 69%; in the test on KM12 colon, 100%.
Take `O=C(Nc1ccc(F)cc1)c1ccccc1`: the growth was 104% in the test on T-47D breast; 84.8% with BT-549 breast; 97.3% in the test with MDA-MB-435 melanoma; 101% in the test on SW-620 colon; 96% with MCF7 breast; 103% in the test on HCT-116 colon. The growth in the test on HCC-2998 colon is 109%; in the test with KM12 colon, 104%.
With `C=C(C)[C@@H]1CC[C@]2(C(=O)OC)CC[C@]3(C)[C@H](CC[C@@H]4[C@@]5(C)CC/C(=N\OCCC(=NCCC#N)NOCCC#N)C(C)(C)[C@@H]5CC[C@]43C)[C@@H]12`, the growth is 15.1% [100 µM] in the test on T-47D breast; 4.4% [100 µM] (active) with BT-549 breast; 14.6% [100 µM] with MDA-MB-435 melanoma; 22% [100 µM] with SW-620 colon; 12.4% [100 µM] with MCF7 breast; 4.16% [100 µM] (active) in the test on HCT-116 colon. Also, the results for the growth in the test with HCC-2998 colon and with KM12 colon were 26.9% [100 µM] and 10.9% [100 µM], respectively.
Regarding `C#CCNC(=O)CC[C@]1(C)[C@H]2CC[C@@H]3[C@@H]([C@@](C)(O)CCC=C(C)C)CC[C@@]3(C)[C@]2(C)CC[C@H]1C(=C)C`, the growth in the test on T-47D breast was 37.3% [100 µM]; in the test on BT-549 breast, 41.8% [100 µM]; with MDA-MB-435 melanoma, 43.2% [100 µM]; with SW-620 colon, -14.1% [100 µM] (active); in the test with MCF7 breast, 30.5% [100 µM]; in the test with HCT-116 colon, 16.6% [100 µM]. Besides, the growth is 87.2% [100 µM] in the test with HCC-2998 colon and 36% [100 µM] with KM12 colon.
Regarding `CNC(=O)c1cc(Oc2cccc3nc(NC(=O)Nc4cc(C(F)(F)F)cc(C(F)(F)F)c4)ccc23)ccn1`, the growth with T-47D breast is 15.5%; in the test on BT-549 breast, 46.1%; in the test with MDA-MB-435 melanoma, 40.2%; in the test on SW-620 colon, 63.8%; in the test on MCF7 breast it was 50.4%; in the test with HCT-116 colon it was 36.7%. Also, the growth is 79.7% in the test on HCC-2998 colon and 53.8% in the test with KM12 colon.
`O=C1/C(=C/c2cccc(OCc3ccccc3)c2)Oc2cc(OCCN3CCCCC3)ccc21`: the growth in the test with T-47D breast was 89.9%; with BT-549 breast, 75.6%; with MDA-MB-435 melanoma it was 85.4%; with SW-620 colon, 67.3%; in the test on MCF7 breast, 50.7%; in the test with HCT-116 colon, 52.8%. Moreover, the values for the growth with HCC-2998 colon and in the test with KM12 colon were 93.3% and 67.9%, respectively.

Values taken from PubChem BioAssay (NCI).
